We go through 27 compounds from PubChem BioAssay AID1445 (SRMLSC, 2008).

By inhibition is commonly meant the drop in the measured response relative to a control, in per cent.

Out of some 220,000 compounds screened, about 910 (0.41%) were called active. For the sample, actives were picked, then their nearest neighbours and some compounds at random. Results with a measured potency or affinity are listed apart. A number with no mark means an inactive call.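 How the source made its calls: active means primary inhibition above the hit cutoff, then over 50% inhibition at one or more dose response concentrations (cut at about 23% in these data, passing the limit was not always enough); inconclusive means conflicting primary data, or primary hits not chosen for dose response; inactive means low primary inhibition, or under 50% at every dose.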

Chain of Aminopeptidase N (Plasmodium falciparum (isolate 3D7)) (O96935 whole entry, looked up): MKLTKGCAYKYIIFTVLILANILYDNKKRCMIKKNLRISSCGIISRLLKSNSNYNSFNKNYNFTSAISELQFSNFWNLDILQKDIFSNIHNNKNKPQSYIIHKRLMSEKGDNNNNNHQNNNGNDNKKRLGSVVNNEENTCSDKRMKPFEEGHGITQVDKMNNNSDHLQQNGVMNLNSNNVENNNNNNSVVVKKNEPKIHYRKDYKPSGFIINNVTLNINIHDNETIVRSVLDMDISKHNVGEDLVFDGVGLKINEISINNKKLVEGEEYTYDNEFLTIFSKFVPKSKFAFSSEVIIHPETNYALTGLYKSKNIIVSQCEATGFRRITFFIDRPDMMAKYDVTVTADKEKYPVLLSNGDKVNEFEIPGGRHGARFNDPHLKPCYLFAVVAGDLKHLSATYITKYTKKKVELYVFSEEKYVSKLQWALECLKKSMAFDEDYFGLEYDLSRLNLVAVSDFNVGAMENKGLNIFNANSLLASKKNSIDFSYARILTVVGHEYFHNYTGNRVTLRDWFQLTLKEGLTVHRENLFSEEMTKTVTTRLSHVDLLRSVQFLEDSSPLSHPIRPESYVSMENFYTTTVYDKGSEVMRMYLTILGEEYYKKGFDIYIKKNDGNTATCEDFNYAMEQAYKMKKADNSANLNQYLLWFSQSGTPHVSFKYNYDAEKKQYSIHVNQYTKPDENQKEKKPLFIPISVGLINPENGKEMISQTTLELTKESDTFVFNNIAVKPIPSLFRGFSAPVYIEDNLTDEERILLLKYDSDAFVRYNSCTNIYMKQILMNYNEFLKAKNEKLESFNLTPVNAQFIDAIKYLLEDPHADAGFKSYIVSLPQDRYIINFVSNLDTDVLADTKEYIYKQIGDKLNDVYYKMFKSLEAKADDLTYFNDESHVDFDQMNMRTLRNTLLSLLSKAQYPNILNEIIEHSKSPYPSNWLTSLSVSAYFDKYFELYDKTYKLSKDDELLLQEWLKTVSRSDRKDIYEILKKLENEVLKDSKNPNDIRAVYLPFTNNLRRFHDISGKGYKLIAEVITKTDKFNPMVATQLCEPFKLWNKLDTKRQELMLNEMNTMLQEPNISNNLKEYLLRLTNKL

The assay concerns the target Aminopeptidase N (Plasmodium falciparum (isolate 3D7)) (UniProt O96935). In words: malaria alanyl aminopeptidase activity blockers – biochemical, fluorogenic H-Leu-NHMec substrate, 1536-well (AID 1445).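 Further: plate controls were DMSO full reaction for no effect and no enzyme background for full effect.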 The following applies: recombinant M1AAP, H-Leu-NHMec fluorogenic kinetic assay; at 30 µM, hits give high values unless noted.
Consider `Cc1ccc(CN(Cc2cc3cc4c(cc3[nH]c2=O)OCCO4)Cc2nnnn2Cc2ccco2)cc1`, for which the inhibition was 22.7%.

With `Nc1cc(-c2ccccc2)nn1Cc1ccc(Cl)cc1`, the inhibition was 25.7% (active). Take `Cc1ccc(C)c(-n2c(SCC(=O)NC(C(=O)O)C(C)C)nnc2-c2cccc(Cl)c2)c1` (configuration not stated): the inhibition was 0.37%. For `CC(=O)Nc1ccc(Nc2nc3ccccc3nc2NS(=O)(=O)c2ccccc2)cc1`, the inhibition is 14.8%.

Turning to `CCNS(=O)(=O)c1ccc(CCC(=O)Nc2ccccc2)cc1`, the inhibition was 3.88%. The same measure for `CC(C)c1ccccc1NC(=O)CNCCc1ccc(C(F)(F)F)cc1`: 4.1%; for `CCc1c(C)c2cc(Cl)c(O)c(CN(C)C)c2oc1=O`: -5.92%; for `COC(=O)/C(N=Nc1cccc(C(F)(F)F)c1)=C(\C)O`: 8.29%. The same measure for `CCN1C(=O)C2(C(C(=O)c3cc4ccccc4o3)=C(O)C(=O)N2CCCN2CCOCC2)c2ccccc21` (configuration not stated): 2.91%; for `Cc1cccc(NC(=O)N2CCC(c3nc4ccccc4o3)CC2)c1`: 10%. Regarding `Cc1ccc(CNC(=O)C2CCCN(S(=O)(=O)c3cnc[nH]3)C2)cc1` (configuration not stated), the inhibition is -2.21%. For `CCC(=O)N/C(N)=N/c1nc(C)c2cc(C)c(C)cc2n1`, the inhibition is 7.6%. The same measure for `CN(CC(=O)Nc1cccc2ccccc12)C(=O)/C=C/c1cccs1`: 16.9%. The same measure for `COC(=O)c1cc(NS(=O)(=O)c2ccc3c(c2)CCC(=O)N3)cc(C(=O)OC)c1`: 8.87%; for `COc1cc(C)nc(N2CCCC(C(=O)Nc3cccc(Cl)c3Cl)C2)n1` (configuration not stated): 1.36%; for `O=c1oc2c(CN3CCOCC3)c(O)ccc2c2ccccc12`: 3.91%. The same measure for `NC(=O)N/N=C/c1cn(-c2ccccc2)nc1-c1cccs1`: 4.92%.

`CC(C)(C)N/C=C(\C#N)S(=O)(=O)c1ccc(Br)cc1`: the inhibition is -2.81%.

Consider `N#Cc1sc2nc(-c3cccs3)cc(-c3ccccc3)c2c1N`, for which the inhibition is 13.3%. As to `Cc1cccc2cc(CN(Cc3cccs3)S(=O)(=O)c3ccc4c(c3)OCCO4)c(=O)[nH]c12`, the inhibition is 4.88%. The same measure for `COc1cc2c(cc1OC)CN(C(=O)CSc1nnc(C)s1)CC2`: 25.4% (active); for `CCCCCc1nc2sc3c(c2c(=O)n1NC(=O)c1ccc([N+](=O)[O-])cc1)CC(C)(C)OC3`: 4.81%; for `O=C(CCCn1cnc([N+](=O)[O-])n1)Nc1cccc(O)c1`: 4.83%.

Turning to `C=CCNC(NC(=O)c1ccccc1)(C(=O)OCC)C(F)(F)F` (configuration not stated), the inhibition was -7.27%. The same measure for `O=C(Cn1cccc1C(=O)c1ccccc1)NCc1ccccn1`: 4.68%.

Take `COc1cccc(C2c3c(oc4ccccc4c3=O)C(=O)N2CCCN2CCOCC2)c1` (configuration not stated): the inhibition is 7.18%. The same measure for `COc1cccc(-c2nnc(SCN3C(=O)c4ccccc4C3=O)n2C)c1`: -1.36%.
